IDE act: human IDE activators in live cells, primary screen, fluorescence polarization, HEK cells, FAbeta-B substrate. Insulin-degrading enzyme (Homo sapiens), P14735. FAbeta-B cleavage; 0% vehicle, 100% cell-free pure enzyme wells. activation, % at 5.96 µM. hit rate 0.073% among 340,000. AID 493087, 2011;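 active means activation above the mean of all tested compounds plus 3 SD, set per screening campaign, cut at about 17% in these data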
Keap1 Nrf2 FP: Keap1-Nrf2 protein-protein interaction inhibitors, primary screen, biochemical, fluorescence polarization, single point. Keap1 Kelch-Nrf2 peptide fluorescence polarization, 1536-well. inhibition, % at 9.4 µM. hit rate 0.15% among 340,000. AID 504523, 2011. Kelch-like ECH-associated protein 1 (Homo sapiens), Q14145; in the data active means inhibition above about 12%;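 further: human Keap1 Kelch domain with fluorescein labeled Nrf2 9mer peptide probe; 0% = neutral control wells and 100% = peptide positive control; higher means more block of Keap1 binding to Nrf2 peptide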
Target sequence (Q14145 whole entry, looked up, the tested form may be a part): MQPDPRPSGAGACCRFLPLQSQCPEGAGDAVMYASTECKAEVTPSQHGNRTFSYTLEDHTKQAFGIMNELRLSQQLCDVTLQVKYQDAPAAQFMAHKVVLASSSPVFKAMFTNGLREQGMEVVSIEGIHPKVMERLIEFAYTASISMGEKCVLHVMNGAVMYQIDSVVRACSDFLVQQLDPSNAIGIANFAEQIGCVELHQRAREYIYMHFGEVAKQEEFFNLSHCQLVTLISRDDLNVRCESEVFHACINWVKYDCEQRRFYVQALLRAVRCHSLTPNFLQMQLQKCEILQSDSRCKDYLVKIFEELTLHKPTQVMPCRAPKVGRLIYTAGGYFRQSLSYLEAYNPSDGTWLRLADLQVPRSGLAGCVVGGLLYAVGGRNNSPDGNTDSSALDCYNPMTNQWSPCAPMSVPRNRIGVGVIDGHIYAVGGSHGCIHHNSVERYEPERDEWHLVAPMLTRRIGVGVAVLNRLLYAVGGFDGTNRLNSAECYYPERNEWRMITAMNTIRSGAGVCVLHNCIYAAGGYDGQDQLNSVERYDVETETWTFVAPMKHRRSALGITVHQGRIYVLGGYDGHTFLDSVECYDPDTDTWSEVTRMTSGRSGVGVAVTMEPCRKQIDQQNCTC
Cardiac RTF inh: cardiac RTF calcium sensitivity inhibitors, primary screen, biochemical, IANBD-TnC fluorescence, EC70 calcium | Troponin I, cardiac muscle (Homo sapiens) + Troponin T, cardiac muscle (Homo sapiens) + … | IANBD-labeled cardiac RTF, Ca2+ fluorescence | inhibition, % at 7.15 µM | hit rate 0.12% among 340,000 | AID 493244, 2011;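 active means inhibition above the mean inhibition of all tested compounds plus 3 SD, cut at about 17% in these data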;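 further: assay run at fixed EC70 calcium of 1.6 mM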
IDE inh: human IDE inhibitors in live cells, primary screen, fluorescence polarization, HEK cells, FAbetaB substrate; FAbetaB cleavage; inhibition, % at 5.59 µM; AID 434962, 2010; hit rate 0.41% among 320,000;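 active means percent inhibition above the average of all tested compounds plus 3 SD, set per screening campaign, cut at about 16% in these data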;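 further: IDE supplied by intact live HEK cells; FP after avidin binding of uncleaved biotin substrate so inhibition keeps polarization high; 0% = DMSO wells and 100% = 60 µM reference IDE inhibitor Ii1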
LANA DNA inh: inhibitors of KSHV C-LANA binding to DNA, primary screen, biochemical, fluorescence polarization, FAM-LBS DNA, MBP-C-LANA, single point. Kaposi's sarcoma herpesvirus LANA C-terminal domain (residues 932-1162) DNA binding. inhibition, % at 9 µM. hit rate 0.078% among 340,000. AID 504423, 2011;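 active means highest replicate inhibition at or above 60% at 9 µM, even if other replicates fall short; inactive means all replicates below 60% inhibition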;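 further: 0% = neutral control wells and 100% = 4 µM acridine orange control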
cardiac RTF act: cardiac RTF calcium sensitivity activators, primary screen, biochemical, IANBD-TnC fluorescence, EC20 calcium. hit rate 0.24% among 340,000. IANBD-labeled TnC RTF fluorescence at EC20 calcium; 0% EC20 calcium, 100% full calcium. activation, % at 7.2 µM;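 active means activation above the mean over all tested compounds plus 3 SD, cut at about 30% in these data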;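 further: rise in fluorescence read as greater calcium sensitivity of cardiac thin filaments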
IDE cell inh cf: human IDE inhibitors in live cells, confirmation, fluorescence polarization, HEK cells, FAbetaB substrate. shares compounds with IDE inh. FAbetaB cleavage. inhibition, % at 5.59 µM. hit rate 51% among 1,200. AID 435028, 2010;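 active means mean inhibition across triplicate wells above the cutoff set by the earlier primary insulin-degrading enzyme screen, cut at about 16% in these data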;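 further: 0% = DMSO wells and 100% = 60 µM reference IDE inhibitor Ii1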
HEK cytotox: cytotoxicity in HEK cells, cytotoxicity control for IDE inhibitor project, cell-based, luminescence; shares compounds with IDE inh; HEK293 cytotoxicity, ATP luminescence; inhibition, % at 5.59 µM; hit rate 28% among 1,200; AID 449730, 2010; in the data active means inhibition above about 22%;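 further: 0% = vehicle wells and 100% = reference cytotoxic drug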
* marks the source's active call; other numbers are inactive results; nt = no result given. Compounds with a hit are over-represented: about 0.81% of the library has one in this group of screens.

SMILES | IDE act | Keap1 Nrf2 FP | Cardiac RTF inh | IDE inh | LANA DNA inh | cardiac RTF act | IDE cell inh cf | HEK cytotox
Cc1nc2ccc(NC(=S)NC3CCCCC3)cc2nc1C | -5 | -3 | -6 | 21* | -2 | -2 | 6 | 16
O=C1C2C3C=CC(C3)C2C(=O)N1CCCCCCN1C(=O)C2C3C=CC(C3)C2C1=O (stereo not drawn) | -7 | -7 | -2 | -1 | 1 | 3 | nt | nt
Cc1ccccc1-n1c(O)c(/C=C/C=Nc2ccccc2)c(=O)[nH]c1=O | -71 | -214 | -135 | 66* | -56 | 124* | 85* | 7
COc1ccc(S(=O)(=O)c2c(N)n(Cc3ccco3)c3nc4ccccc4nc23)cc1 | -13 | -3 | -27 | 23* | 3 | 3 | 10 | 5
Cc1ccc2oc(=O)c3cnn(CC(=O)NCCN(C)C)c3c2c1 | 5 | -2 | 1 | 5 | -1 | -6 | nt | nt
COC(=O)c1sc(N)c(C(=O)OC)c1CSc1nnc(-c2ccccc2Cl)n1C | -4 | -7 | -12 | 16* | -1 | -4 | 5 | 10
CCn1c(COc2ccc(C)cc2)nnc1SCc1ccc(C#N)cc1 | 0 | 2 | -2 | 18* | 0 | -3 | 8 | 13
Cc1cccc(Nc2nc(N)c(C#N)c(CC#N)c2C#N)c1 | -7 | -4 | 5 | 26* | 0 | 5 | 19* | 13
CSCC[C@H](NC(=O)N1CCn2c1nc1ccccc12)C(=O)NCc1ccccc1 | 1 | -1 | 0 | 0 | -1 | -5 | nt | nt
CN(C)c1ccc(/C=C/c2nc3ccccc3c(=O)n2-c2ccc(C(=O)O)cc2)cc1 | -115 | -274 | -498 | 131* | -1 | 538* | 134* | 9
Oc1ccc(Cl)cc1C=Nc1ccc2c3c(cccc13)CC2 | -3 | -11 | -35 | 42* | 1 | -4 | 0 | 11
C=CCN(C(=O)COC(=O)c1cc[n+]([O-])cc1)c1nc(-c2ccccc2)cs1 | -26 | 0 | 6 | 35* | 0 | -3 | 34* | 3
Cc1cc(Nc2cccc(Cl)c2Cl)n2ncnc2n1 | -4 | -2 | 2 | nt | 3 | 4 | nt | nt
COc1ccc(C2NS(=O)(=O)OCC2C)cc1 (stereo not drawn) | 4 | 0 | -1 | 1 | -2 | -3 | nt | nt
CC(=O)c1ccc(N2CCN(C(=O)/C=C/c3ccc(S(=O)(=O)NCc4ccco4)cc3)CC2)cc1 | -14 | -42 | -7 | 21* | 0 | -4 | 0 | 49*
CCCCn1nc(-c2ccccc2)c2nc3ccccc3nc21 | nt | nt | nt | 1 | nt | nt | nt | nt
CN1/C(=C\C=C2/C(=O)Oc3ccccc3C2=O)C(C)(C)c2ccccc21 | nt | nt | nt | 184* | nt | nt | 61* | 23*
CC(=O)Nc1ccc(NC(=O)C2CCCN2C(=O)NCc2ccccc2)cc1 (stereo not drawn) | 3 | -1 | -17 | -2 | 2 | -8 | nt | nt
O=C(c1cc2ccccc2o1)N1CCN(c2ccccn2)CC1 | -4 | -2 | -5 | -5 | 1 | -2 | nt | nt
CCCCCCN1C=CC=C/C1=C/C=C(C#N)C#N | -39 | -2 | -13 | 29* | 4 | 9 | 36* | 8
COC(=O)[C@]1(Cc2ccccc2)N[C@H](c2ccc(-c3ccc4c(c3)OCO4)cc2)[C@@H]2C(=O)N(C)C(=O)[C@@H]21 | 0 | 2 | -5 | -1 | -1 | -3 | nt | nt
O=C(O)CN1C(=O)/C(=C\c2ccc(OC(=O)c3ccco3)cc2)SC1=S | -53 | -12 | -7 | 35* | -16 | 6 | 160* | 6
N#CC1=C(S)N=C(N)C(c2nc(-c3ccccc3)cs2)C12CCCCC2 (stereo not drawn) | -1 | -2 | -6 | -1 | 1 | 4 | nt | nt

Screening results deposited in PubChem BioAssay by several laboratories.
